GDH-TPI counter: inhibits GDH-TPI coupling enzymes, artifact for Mtb FBA screen; AID 588335; GDH-TPI coupled enzyme counterscreen, NADH absorbance; 1.2% of 360,000 active; inhibition, % at 4.8 µM; in the data active = inhibition above about 30%
Mtb betalactam: beta-lactam sensitization of Mtb H37Rv; M. tuberculosis H37Rv growth with meropenem, percent inhibition; inhibition, % at 25 µM; 0.27% of 330,000 active; call rule not given here;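 also: growth measured after seven days incubation then overnight dye step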
Mtb FBA inh: inhibits M. tuberculosis FBA enzyme | P9WQA3 | purified M. tuberculosis FBA, fluorescence read-out | inhibition, % at 1 µM | 2.3% of 360,000 active; in the data active = inhibition above about 27%
RecA splice inh: Mtb RecA intein splicing inhibition | P9WHJ3 | cell-free RecA intein splicing, fluorescence | inhibition, % (concentration not given with the values) | 0.75% of 290,000 active; in the data active = inhibition above about 30%; inconclusive = no clear call, values can overlap the other calls
Target sequence (P9WHJ3 whole entry, looked up, canonical isoform): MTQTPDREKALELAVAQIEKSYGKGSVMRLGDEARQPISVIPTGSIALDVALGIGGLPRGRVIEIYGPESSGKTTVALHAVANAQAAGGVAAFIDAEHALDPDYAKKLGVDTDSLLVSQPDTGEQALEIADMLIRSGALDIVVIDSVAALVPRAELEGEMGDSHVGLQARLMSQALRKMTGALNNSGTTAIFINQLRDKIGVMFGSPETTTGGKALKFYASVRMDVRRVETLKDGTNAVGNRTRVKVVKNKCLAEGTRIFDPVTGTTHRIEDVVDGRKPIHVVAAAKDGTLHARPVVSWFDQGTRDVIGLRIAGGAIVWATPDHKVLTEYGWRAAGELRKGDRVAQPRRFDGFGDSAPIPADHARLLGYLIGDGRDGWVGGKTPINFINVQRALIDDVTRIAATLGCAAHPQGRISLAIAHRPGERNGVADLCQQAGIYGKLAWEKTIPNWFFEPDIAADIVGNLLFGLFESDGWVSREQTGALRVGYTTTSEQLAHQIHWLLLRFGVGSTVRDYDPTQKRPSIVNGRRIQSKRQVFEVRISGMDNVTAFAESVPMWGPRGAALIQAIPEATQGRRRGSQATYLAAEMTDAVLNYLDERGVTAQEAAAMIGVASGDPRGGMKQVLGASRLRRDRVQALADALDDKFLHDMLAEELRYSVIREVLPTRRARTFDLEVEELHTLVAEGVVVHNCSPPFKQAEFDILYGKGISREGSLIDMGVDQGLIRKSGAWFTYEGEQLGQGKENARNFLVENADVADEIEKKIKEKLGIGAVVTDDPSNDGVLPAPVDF
Rv3671c protease: inhibitors of M. tuberculosis serine protease Rv3671c; P9WHR9; inhibition, % at 5.96 µM; 0.048% of 320,000 active; AID 2606; in the data active = inhibition above about 38%;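 also: extracellular domain of Rv3671c used as enzyme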
Mtb UGM inh: blocks M. tuberculosis UGM enzyme. AID 504406. 0.06% of 320,000 active. P9WIQ1. purified UGM, fluorescence polarization probe displacement. inhibition, % at 10 µM; in the data active = inhibition above about 10%, passing the limit was not always enough; inconclusive = no clear call, values can overlap the other calls
Hits are given with their value; – = inactive; ? = inconclusive; · = not tested or not shown; + = active, no number. In the library only some 4% were active in any assay of this set; here they are far more common.

SMILES	GDH-TPI counter	Mtb betalactam	Mtb FBA inh	RecA splice inh	Rv3671c protease	Mtb UGM inh
COc1ccc(C2=NN3C(=O)c4c(ccc(OC)c4OC)C3C2)cc1 (centres undefined)	36	–	–	–	–	–
COc1ccc(/C=N\Nc2ccccn2)c(OC)c1	36	–	–	–	·	–
N#C/C(=C/c1cn(-c2ccccc2)nc1-c1cccc(S(=O)(=O)N2CCCC2)c1)C(=O)NCc1ccco1	31	–	–	–	–	–
CCCc1cc(=O)oc2c3c(cc(OCC(=O)NCC4CCC(C(=O)O)CC4)c12)OC(C)(C)CC3 (centres undefined)	–	–	+	–	–	–
CCOC(=O)CC1=NN(c2ccccc2)C(=O)C1	–	–	–	65.9	–	–
CCCn1c(/C=C/c2ccccc2)nc2ccccc21	38	–	53	–	–	–
Cc1ccc(/C=c2\sc3nc(-c4ccccc4Br)nn3c2=O)o1	–	–	–	–	–	–
CCOc1ccc(N2C(N)=NC(N)=NC2(C)C)cc1	–	–	–	–	–	–
COc1ccc2cc3cc(C(=O)NCc4ccc5c(c4)OCO5)oc3nc2c1	36.8	–	–	–	–	–
Cn1c2ccccc2c2cc(/C=N/NC(=O)c3ccc(O)cc3O)ccc21	–	–	–	–	–	–
Oc1ccc(Nc2nc(-c3ccc(O)cc3)cs2)cc1	–	–	–	33.5	–	–
CC1=CN2C(=NC(=O)CC2(C)C(=O)N(CC(=O)NC2CCCC2)Cc2ccccc2)C=C1 (centres undefined)	–	–	124.0	–	–	–
C#CCn1cnc2c(cnn2-c2ccc(C)c(C)c2)c1=O	–	–	–	–	–	–
O=C(c1cnc2ccccc2n1)N1CCN(c2ccc(C(F)(F)F)cn2)CC1	30.6	–	–	–	–	–
Cc1cc(C)c(S(=O)(=O)n2c([N+](=O)[O-])cnc2C)cc1C	–	–	–	–	–	10
Cc1ccc(S(=O)(=O)NN2C(=O)c3ccccc3NC2c2ccccc2F)cc1 (centres undefined)	–	–	–	–	–	–
CC(NC(=O)c1ccc(NC(=O)c2ccco2)cc1)c1ccccc1 (centres undefined)	–	–	–	–	–	–
O=C(O)c1ccc(N/N=C/C=C/c2ccc([N+](=O)[O-])o2)cc1	31	–	–	–	–	–
Cc1ccc(NCC(=O)N=Nc2c(O)[nH]c3ccc([N+](=O)[O-])cc23)cc1	·	–	·	–	–	–
Cc1noc(C)c1COC(=O)c1ccccc1Oc1ccccc1	–	–	–	–	–	–
CC(C)c1ccc(/C=C/C(=O)N2CCc3ccccc3C2)cc1	–	–	–	–	–	–
O=C(Nc1ncc2c(n1)-c1ccccc1OC2)c1ccc(F)cc1	–	–	+	–	–	–
C=CCn1c(SCC(=O)N(C)C2CCS(=O)(=O)C2)nnc1-c1ccncc1 (centres undefined)	–	–	–	–	–	–
CCOc1ccc(/C=C/C(=O)OCC(=O)Nc2cccc(S(=O)(=O)N3CCCC3)c2)cc1	–	–	–	·	–	–
COc1ccccc1CNC(=O)CN(c1ccc(C)cc1)S(=O)(=O)c1c(C)noc1C	–	–	–	–	–	–
SMILES	GDH-TPI counter	Mtb betalactam	Mtb FBA inh	RecA splice inh	Rv3671c protease	Mtb UGM inh
CSCCC(NC(=O)c1ccco1)C(=O)OCc1cc([N+](=O)[O-])cc2c1OCOC2 (centres undefined)	–	–	–	–	–	–
COc1cccc(N/C=C(\C#N)c2ccc(OCCCF)cc2)c1	33	–	–	–	–	–
Cc1ccccc1NCC(=O)N=Nc1c(O)[nH]c2ccc([N+](=O)[O-])cc12	36	–	–	–	–	–
COc1ccc(/C=C2\SC(=O)N(CC(=O)NC3C=CS(=O)(=O)C3)C2=O)cc1 (centres undefined)	48	–	–	–	–	–
Cc1c(N=Nc2ccc(O)cc2)c(=O)n(-c2ccccc2)n1C	–	–	–	–	–	–
O=C(COc1ccc2c(-c3ccccc3)cc(=O)oc2c1)NCC(O)c1ccccc1 (centres undefined)	–	–	–	–	–	–
Cc1no[n+]([O-])c1COc1ccc(/C=C2\NC(=S)NC2=O)cc1	39	–	–	–	–	–
C#CCNc1c2c(nc3nnnn13)CCCC2	–	–	–	–	–	–
O=C(Nc1cccc(F)c1)/C(=C\c1ccco1)NC(=O)c1ccco1	39	–	–	–	–	–
CC[C@@H](NS(=O)(=O)c1ccc(C)cc1)C(=O)Oc1ccc2c3c(c(=O)oc2c1)CCC3	–	–	+	–	–	·
Cc1cc(=S)[nH]c(=S)[nH]1	35.4	–	–	–	–	–
CCOC(=O)c1c(NC(=O)C2C3CCC(O3)C2C(=O)O)sc2c1CCCC2 (centres undefined)	–	–	–	–	–	–
COc1cc(/C=C/C(=O)Nc2ccc(S(=O)(=O)Nc3onc(C)c3C)cc2)cc(OC)c1OC	39.1	·	–	·	·	·
O=C(O)c1ccccc1NS(=O)(=O)c1ccc(N/N=C/c2ccc(O)c(O)c2)c([N+](=O)[O-])c1	46	·	–	·	·	·
COCCNc1nc(N)c([N+](=O)[O-])c(NCC2CCCO2)n1 (centres undefined)	37.9	–	–	–	–	–
COC(=O)c1[nH]c2ccc(Br)cc2c1NC(=O)C(C)N1CCN(C2CCCCC2)CC1 (centres undefined)	–	–	–	–	–	–
O=S(=O)(c1ccccc1)N1N=C(c2cccs2)CC1c1ccc(Br)cc1 (centres undefined)	–	–	–	–	–	–
CCCCc1c(C)c(C#N)c2nc3ccccc3n2c1Cl	·	·	·	–	·	·
O=C1/C(=C/c2ccc(C(=O)O)cc2)CCC/C1=C\c1ccc(C(=O)O)cc1	33	–	–	–	–	–
CCCc1nc2sc3ccccc3c(=O)c2c(=O)n1Cc1ccco1	–	·	–	·	·	·
O=C(CCN1C(=O)/C(=C/c2ccc(F)cc2)SC1=S)NC1C=CS(=O)(=O)C1 (centres undefined)	–	–	–	–	–	–
CCCOP(=O)(OCCC)C(Nc1ccc(C(C)C)cc1)c1ccc([N+](=O)[O-])cc1 (centres undefined)	–	–	–	–	–	–
CC1(C)Cc2c(sc3nc[nH]c(=O)c23)CO1	–	–	–	–	–	–
CCn1c(SCC(=O)N2CCCCC2)nc2c(c1=O)SCC2	–	–	–	–	–	–
COc1ccc2oc(CS(=O)c3ccccc3)c(C(=O)O)c2c1 (centres undefined)	–	–	–	–	–	–
SMILES	GDH-TPI counter	Mtb betalactam	Mtb FBA inh	RecA splice inh	Rv3671c protease	Mtb UGM inh
Brc1ccc(-c2cn3cccnc3n2)cc1	–	–	138.9	·	–	–
COc1ccccc1NS(=O)(=O)c1ccc(N/N=C/c2ccccc2OCC(=O)O)c([N+](=O)[O-])c1	35	–	–	–	–	–
CC1=CS/C(=C(/C#N)C(=O)NCc2ccco2)N1c1ccccc1	51	–	–	–	–	–
Cc1ccc(-c2cc(C(F)(F)F)c(C#N)c(=O)[nH]2)cc1	–	–	138.8	–	–	–
CC1CN(C(=S)SCC(=O)c2ccc([N+](=O)[O-])cc2)CC(C)O1 (centres undefined)	–	–	–	–	–	–
CN(Cc1ccc(Cl)c(Cl)c1)C(=O)C1CC(=O)N(c2ccc3c(c2)OCCO3)C1 (centres undefined)	–	·	–	·	·	·
CC(C)CC(NC(=O)OC(C)(C)C)C(=O)NC(C(=O)N1CCCC1C(N)=O)C(C)C (centres undefined)	–	–	–	–	–	–

Source: PubChem (several laboratories)
